# Assay results from PubChem BioAssay (Tox21).
# A number with no mark means an inactive call. Activity calls are given as the source filed them. The call rests on the fitted dose curve; in most records, active means well fitted curve in the direction sought with a large enough effect in the repeat runs; inconclusive means weak or mixed curves; inactive means flat fitted curve, though single readings scatter.
# Test: qHTS assay to test for compound auto fluorescence at 460 nm (blue) in HEK293 cells (AID 720678)
# Settings: blue autofluorescence 405/460 nm; series mostly up to 91.3 µM; fluorescence, % of triamterene: at the top concentration
# Source text: National Center for Advancing Translational Sciences [NCATS]
# NIH Chemical Genomics Center [NCGC]
# U.S. Environmental Protection Agency [EPA]
# National Institutes of Environmental Health Sciences [NIEHS]
# National Toxicology Program [NTP]
# U.S. Food and Drug Administration [FDA]
# Compound auto fluorescence often interferes with screening of the compound library against various biological targets and signaling pathways. Some of these compounds may have fluorophoric properties. Such properties may interfere with the assay outputs resulting in false positives and/or negatives. To decrease such complications and ensure the compound activities are relevant in terms of biological response, the Tox21 10K compound library was screened for auto fluorescence.
# From the fluorophores used as reporter signals in our screening assays, the auto fluorescence equivalencies of compounds against three fluorophores have been evaluated: Triamterene, Fluorescein and Rose Bengal sodium for blue, green and red fluorescence, respectively. The fluorescence intensities were measured using Excitation/Emission wavelengths at 405/460nm, 485/535nm and 540/590nm for blue, green and red labels, respectively. This assay includes the blue fluorescence data.
# Tox21 Assay Protocol Summary:
# 2,000 HEK293 cells in 5 uL of culture medium containing 10% dialyzed FBS per well were dispensed into black wall/clear bottom 1536-well plates using a Multidrop Combi Dispenser (Thermo Scientific). The assay plates were incubated for 4-5 hr at 37C to allow cell attachment to the well bottom, followed by the transfer of 23 nL compound or DMSO vehicle by a pintool work station (Kalypsys, San Diego, CA). After the assay plates were incubated overnight at 37C and 5% CO2, fluorescence intensities in the assay plates were measured by an Envision (PerkinElmer, Shelton, CT) plate reader using three labels for measuring blue, green and red fluorescence at […] 460, 535 and 590nm respectively.
# On the % scale 0 is the no-effect control and ±100 the full control effect.
Structure (SMILES),"fluorescence, % of triamterene",Potency
CN1CC(=O)N2[C@H](c3ccc4c(c3)OCO4)c3[nH]c4ccccc4c3C[C@@H]2C1=O,0.172% [at 46 µM],–
Cc1cc(=O)c2c(O)c3c(O)cc(=O)c4c3c3c(cc(O)c1c23)C(C)(C)C=4O,-0.0608% [at 46 µM],–
CC(C)(O)c1ccc(CNC(=O)c2cccnc2Oc2ccc3nonc3c2)cc1,0.0343%,–
CCCCCCCC/C=C\CCCCCCCCO,-0.0187%,–
C=Cc1ccc(S(=O)(=O)O)cc1,–,inactive
O=C1NC(=O)c2cc([N+](=O)[O-])ccc21,0.077%,–
O=C(O)C[C@H](NC(=O)OCc1ccccc1)C(=O)O,0.0436%,–
CN1C(=O)OC(C)(C)C1=O,–,inactive
CCC(=O)C1CC(C(C)C)CC=C1C (stereo not given),-0.0334%,–
O=c1c(O)c(-c2ccc(O)cc2)oc2cc(O)cc(O)c12,–,inactive
NC(=O)c1ccncc1,-0.0927% [at 95.7 µM],–
CC(=O)Nc1cc(S(=O)(=O)O)cc2cc(S(=O)(=O)O)c(N=Nc3ccccc3)c(O)c12,0.0186%,–
CCc1ccccc1,-0.0085%,–
Nc1cccc2c1CN(C1CCC(=O)NC1=O)C2=O (stereo not given),0.0155% [at 46 µM],–
CC(C)c1nc(CN(C)C(=O)N[C@H](C(=O)N[C@@H](Cc2ccccc2)C[C@H](O)[C@H](Cc2ccccc2)NC(=O)OCc2cncs2)C(C)C)cs1,–,inactive
Oc1c(I)cc(I)c2cccnc12,0.0662% [at 46 µM],–
O=C1c2ccccc2C(=O)N1CCc1noc(-c2ccc(CN3CCCCCC3)s2)n1,0.0524%,–
CC(=O)OCCN(CCOC(C)=O)c1ccc(N=Nc2ccc([N+](=O)[O-])cc2C#N)cc1,0.112%,–
C=C/C(C)=C/C/C=C(\C)CCC=C(C)C,0.165%,–
Cc1ccco1,-0.0581%,–

Structure (SMILES),"fluorescence, % of triamterene",Potency
O=C1Cc2ccccc2N1c1c(Cl)cccc1Cl,0.0243%,–
CC1=Nc2ccc3ccccc3c2C1(C)C,-0.0348%,–
c1ccc(C[n+]2cccc3ccccc32)cc1,0.98%,–
CC(CO)CO,-0.0389% [at 95.7 µM],–
CC(=O)Nc1ccc(C)cc1C,-0.0016%,–
O=C(O)c1cccc(-c2noc(-c3ccccc3F)n2)c1,-0.107% [at 46 µM],–
O=c1cc(-c2ccccc2)oc2cc(O)cc(O)c12,-0.273%,–
Cc1ccc(CO)cc1,0.0149% [at 95.7 µM],–
O=c1[nH]ncc2ccccc12,-0.0564%,–
O=[N+]([O-])c1cc(C2CCCCC2)c(O)c([N+](=O)[O-])c1,-0.977%,–
CCOC(=O)c1ccccc1C(=C1C=C(Br)C(=O)C(Br)=C1)c1cc(Br)c(O)c(Br)c1,0.0868%,–
C[C@@H]1CN(CCCn2c3ccccc3c3ccccc32)C[C@H](C)N1,-0.0052% [at 46 µM],–
OC(CCN1CCCC1)(c1ccccc1)C1CCCCC1 (stereo not given),0.0017% [at 18.6 µM],–
O=[N+]([O-])c1ccc(Nc2ccc(Nc3ccccc3)c(S(=O)(=O)O)c2)c([N+](=O)[O-])c1,-0.776%,–
C[C@H]1c2cccc(O)c2C(O)=C2C(=O)[C@]3(O)C(O)=C(C(N)=O)C(=O)[C@@H](N(C)C)[C@@H]3[C@@H](O)[C@@H]21,1.4% [at 46 µM],–
CCOC(=O)c1ccc(OCCN2C[C@H](O)[C@@H](O)[C@H](O)[C@H]2CO)cc1,-0.211% [at 46 µM],–
O=C(O)c1ccc(OCCCOc2ccc(C(=O)O)cc2)cc1,0.108% [at 46 µM],–
CCOC(C)=O,–,inactive
Cc1cc(O)ccc1O,0.0585%,–
O=Cc1c2ccccc2c(Cl)c2ccccc12,2.36% [at 46 µM],–
